# Results from paper PMC12136788.
# Numbering of substitutions follows the chain as printed. Over roughly 24,000 sequences, “enrichment r” has its median near 0.99; the highest 2% begin near 3.7. For the sample, the highest values were picked, then their nearest neighbours and some sequences at random.
# T1: UNK ZnF1-3 (human, UniProt Q9C0B0 31-174)
# T1 sequence: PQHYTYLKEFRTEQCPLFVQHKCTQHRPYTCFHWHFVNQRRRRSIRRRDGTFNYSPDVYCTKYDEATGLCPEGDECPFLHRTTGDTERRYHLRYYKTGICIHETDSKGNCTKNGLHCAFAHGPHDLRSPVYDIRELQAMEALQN
# B1: chr12:56499883:56499884:+_ENSMUSG00000021024_ENSMUST00000021412|mus_mus|FALSE|FALSE (ssRNA)
# RNA: GGGAGUUCUACAGUCCGACGAUCGAUAGUAAUGUGACGGUCAAAACCGGCGCUGGAACCCCGGGACAUGGCGUUCCUGCUAUUUUAAACACAGUCUGCACCCCGUAGCACACACACCAGGGACCCAAGCCCCCUCCCGGAAGUCAACAGAGGAUUGAGCAUCA
# B2: chr8:110352747:110352748:+_ENSG00000120533_ENST00000521662|hu_mus|FALSE|FALSE (ssRNA)
# RNA: GGGAGUUCUACAGUCCGACGAUCCAGGGCUCUGCCUUUUGGAGUGAUUUCAGCCACCAAGUCAUCAACAGUAACGUGUUCUAGUCCUUUUUCUUUAAUUACCUCUUUACAGUGUGCCUUUAGCUGAUCCUUCCAGCCGCACUCCAACAGAGGAUUGAGCAUCA
# B3: chr6:31457689:31457690:+_ENSMUSG00000025609_ENSMUST00000142469|perfect_dup|motif|central (ssRNA)
# RNA: GGGAGUUCUACAGUCCGACGAUCUGAUCAGGUCUACCAGGUUGCCUUUAGGAGGAGUCAUGCUGUCAGGAAAGAAAUUUACGGAGGUGUCAAAGAGCUGAGUUCUUUGAGCAUAGGUAUGAUCCACAUCUGAAAAGCCAUAAUCAACAGAGGAUUGAGCAUCA
# B4: chr12:25667166:25667167:+_ENSMUSG00000036333_ENSMUST00000066652|mus_mus|motif|central (ssRNA)
# RNA: GGGAGUUCUACAGUCCGACGAUCUCUUCCACAUAAUUUAUCACACUCUGUGAUAUAAGAACCGACAUUUUCACAGAAAUCGGUAGCCGACUUUAAUUCACCGUGUCACGGCCUGGCCGAAGACGGCGCCCUCAGCUCUGCAGACAACAGAGGAUUGAGCAUCA
# B5: chr19:8913615:8913616:-_ENSMUSG00000071658_ENSMUST00000096259|mus_hu|mus_mus_mus_hu_False|1_8 (ssRNA)
# RNA: GGGAGUUCUACAGUCCGACGAUCAGGGUACCAAAACCUUCUGCCUGAAAUGGGUGCCCCACCCAGUAGGGAGUUGCAGCUGAAAGUAUCUGAUGCAGAAGCAGUGACUAUACGAAAGGAGGCCCCUGAUGCUCAGACGAGAUCCAACAGAGGAUUGAGCAUCA
# B6: chr2:241070490:241070491:-_ENSG00000172428_ENST00000607357|hu_mus|FALSE|FALSE (ssRNA)
# RNA: GGGAGUUCUACAGUCCGACGAUCUCACAGACAUGGAGCACAUAGGACCGGGCGGCCUCACUGGACAUCAUCAUCAUCAAAAAGGUCUUCAAAAUCAUUAAAAAAGUCUGCAUGAACGGCCUUCUCAUUGGCUGCCAGGUCCAUCAACAGAGGAUUGAGCAUCA
# B7: chr11:100882373:100882374:+_ENSMUSG00000019302_ENSMUST00000044721|mus_mus|FALSE|FALSE (ssRNA)
# RNA: GGGAGUUCUACAGUCCGACGAUCUUCCUGGUUAGUGUUGAUUUCCUUCAGUUCAUUUUCAAUCUUCUCGAAAUUGGCCUCUAAGUCGAUCAUGUCCCGAGGGAAGGGCACCUCUGGGUUUUCACCGGUGUCCAUAAUUGGGAUCAACAGAGGAUUGAGCAUCA
# B8: 90660906_90661026_1561_CDS_ENSG00000112182_ENST00000537989|human|control|control (ssRNA)
# RNA: GGGAGUUCUACAGUCCGACGAUCAUCCCCCGCUCUGUCCUUGGCGUCAGGCUCAUCUCCAGACAGGCAGAGCGUGAUGCUCUCUUCCUCAUUCUCUUCACUGGGCGGCUCACUUUUAAUCUGCCCCCUGGCAAGCCCCGGCUUCAACAGAGGAUUGAGCAUCA
# B9: chr2:119552488:119552489:+_ENSMUSG00000027304_ENSMUST00000028767|mus_hu|FALSE|FALSE (ssRNA)
# RNA: GGGAGUUCUACAGUCCGACGAUCGAACAUCGCUUCUUUCCACUUCAUAAACUCACUUUCGGUGAAUUCUUGGUUUGAGACAAACUCUAAACGGAACACGCGUUGGUCAUUGCCAUGCCGUAGUUGCAGCCCUUUGUUUGUUCUCAACAGAGGAUUGAGCAUCA
# B10: 98509248_98511339_722_CDS_ENSG00000140450_ENST00000268042|human|control|control (ssRNA)
# RNA: GGGAGUUCUACAGUCCGACGAUCGUAUCCCUUUCUUUCAAUUUUGGCACUCAGCGAGACUGGACCAGAAGUGAAAAACCAACAGCCAACCAUUUUCUCUUGAGUUUUCAAUACAGGGGUUAAUAAUGCUGGUGUGUUGACAUCCAACAGAGGAUUGAGCAUCA
# B11: chr16:45382771:45382772:-_ENSMUSG00000022661_ENSMUST00000163230|mus_mus|mus_mus_mus_hu_True|38_98 (ssRNA)
# RNA: GGGAGUUCUACAGUCCGACGAUCCUGGGUCAUGUUAUGGGCCCAAUGGACAGGGAGGGCAUGCUUCUCAAAAAAUGUGAGCUAUUGUCUAAGACUAACAAUAUUGCUCUAGCUAUAAAAAUAAGUUAAAUGAAUAAGUUAAGACAACAGAGGAUUGAGCAUCA
# B12: chr16:45382771:45382772:-_ENSMUSG00000022661_ENSMUST00000163230|mus_mus|mus_mus_mus_hu_True|38_108 (ssRNA)
# RNA: B11 RNA with G27A, C30G, A31U, G33A, A36G, G38A, G39A, C41A, C43A
# B13: chr16:45382771:45382772:-_ENSMUSG00000022661_ENSMUST00000163230|mus_mus|mus_mus_mus_hu_True|1_38 (ssRNA)
# RNA: GGGAGUUCUACAGUCCGACGAUCCUGGGUCAUGUUAUAAGACAAAUGGACAGGGAGGGCAUGCUUCUCAAAAAAUGUGAGCUAUUGUCUAAGACUAACAAUAUUGCUCUAGCUAUAAAAAUAAGUUAAAUGAAUAAACAUUACCAACAGAGGAUUGAGCAUCA
# B14: chr16:45382771:45382772:-_ENSMUSG00000022661_ENSMUST00000163230|mus_mus|mus_mus_mus_hu_True|38_88 (ssRNA)
# RNA: B11 RNA with G38A, G39A, C41A, C43A, C50U
# B15: 107603385_107603505_2018_CDS_ENSG00000091136_ENST00000393561|human|control|control (ssRNA)
# RNA: GGGAGUUCUACAGUCCGACGAUCGGAAUAUGGUAUGUUGUCAAUGAAAAACUCCAAAUAAGCCCCUUCAGGCACUCGGACGAAGCCGGCUCCAGUCCAGGAGGGAAUCCGGUCCUGGAUAUAUUGCCGCUCCACUAUGCUAACCAACAGAGGAUUGAGCAUCA
# B16: chr3:8561242:8561243:+_ENSMUSG00000027500_ENSMUST00000029002|mus_hu|FALSE|FALSE (ssRNA)
# RNA: GGGAGUUCUACAGUCCGACGAUCAACAACCAGCUCACAGUUUCCAAGUGGAAAAAUAUUCAGUAGCAUCAUGUACUUGUACUAUAGGUAAGAGCUUAAAAUGAACAUCAUCAAUCAUGGCAUCCACAAAUAAGCCACCUGACACAACAGAGGAUUGAGCAUCA
# B17: chr7:149068622:149068623:-_ENSMUSG00000025139_ENSMUST00000001950|mus_hu|mus_mus_mus_hu_False|68_108 (ssRNA)
# RNA: GGGAGUUCUACAGUCCGACGAUCGUGCAGGUACUGAGUGUGGCUUGUGGUCUGUCCUGGGUUAGAGCUGCUGGUAACACGGAACAUACCAUCUAGAACGUUCCAGUCCCGCCUGACACCUUCAUUCCCAAUGGAGAAGAAAUCCAACAGAGGAUUGAGCAUCA
# B18: chr2:5814250:5814251:-_ENSMUSG00000025816_ENSMUST00000102981|mus_hu|mus_mus_mus_hu_True|58_58 (ssRNA)
# RNA: GGGAGUUCUACAGUCCGACGAUCUUCCUUUCCGGUUUCUGAAUUUCUGGUAGAACUGCACAGAAUGGUUUGAUAACUUCUAAAAACUUGAUGCCCAUGGCUGCUGCUGGGGAGGCCCAGGGGGAAACCGCGGCCUCGGCGCUGCAACAGAGGAUUGAGCAUCA
# B19: 97007495_97007615_238_CDS_ENSG00000121152_ENST00000240423|human|control|control (ssRNA)
# RNA: GGGAGUUCUACAGUCCGACGAUCCAAUAAGCGAGGUGAGUCAGUGCUGAACUGCAGAUCAAAGACCCUCGAGCGCCUCCGCUGCAGCCGCUCCUUCUCAUCGUCAUUCUGAGGAAAGUCUUCGAGGACUGGGGUGCCAGGAAUCAACAGAGGAUUGAGCAUCA
# B20: 96635784_96638769_164_5pUTR_ENSMUSG00000020876_ENSMUST00000107661|mouse|control|control (ssRNA)
# RNA: GGGAGUUCUACAGUCCGACGAUCCCACAAGCCCAUGGGAAGGGCACAUAGGUGUUCGAGGAAGCUCUUCCGCCUGACAGAAAACCUGUCCCGUCCAUCAAGCAGCUGUUCUCAUUUUUCAGUCGGUAACCCACUCCUUUCACCCAACAGAGGAUUGAGCAUCA
# B21: chr12:39756943:39756944:-_ENSG00000139116_ENST00000544797|hu_mus|hu_hu_hu_mus_False|28_68 (ssRNA)
# RNA: GGGAGUUCUACAGUCCGACGAUCGGUUUGGCUGUUACCCCCAAGGGAAUCCUGCAAGAGUCUUGUCAGCUUGGAAUCUCUGUAAGGGACAUGGGUGGCUCUCUUGCUCUUGUCUCCCAAGGCGCUGAUUACAUUCCCAAGAGCCAACAGAGGAUUGAGCAUCA
# B22: chr16:45382771:45382772:-_ENSMUSG00000022661_ENSMUST00000163230|mus_mus|mus_mus_mus_hu_True|18_38 (ssRNA)
# RNA: B11 RNA with G38A, G39A, C41A, C43A, A117U, U121A, A123U, G124A, U125A, U126G
# B23: chr4:76721835:76721836:+_ENSG00000138768_ENST00000264904|hu_mus|hu_hu_hu_mus_True|8_28 (ssRNA)
# RNA: GGGAGUUCUACAGUCCGACGAUCGUUUGGCUGGGGUUUCUGAGACGCUCUGGAAUAUAACUCAUGUUUGCUAAUAAAUCCUAGUUUCUCUAUGAAAUUCUCUUUGCAAUCCUCUUCCUCUAUUAGUGUUUUAGCUUUCUCUUUCAACAGAGGAUUGAGCAUCA
# B24: chr4:76721835:76721836:+_ENSG00000138768_ENST00000264904|hu_mus|hu_hu_hu_mus_True|18_28 (ssRNA)
# RNA: GGGAGUUCUACAGUCCGACGAUCGUUUGGCUGGGGUUUCUGAGACGCUCUGGAAUAUAACUCAUGUUUGCUAAUAAAUCCUAGUUUCUCUAUGAAAUUCUCUUUGCAAUCCUCUUCUCAAUCAGUUUGCUUUAGUUUCUCUUUCAACAGAGGAUUGAGCAUCA
# B25: chr16:45382771:45382772:-_ENSMUSG00000022661_ENSMUST00000163230|mus_mus|mus_mus_mus_hu_True|38_38 (ssRNA)
# RNA: B11 RNA with G38A, G39A, C41A, C43A
# B26: chr16:45382771:45382772:-_ENSMUSG00000022661_ENSMUST00000163230|mus_mus|mus_mus_mus_hu_True|38_78 (ssRNA)
# RNA: B11 RNA with G38A, G39A, C41A, C43A, G57A, C66U
# B27: chr16:45382771:45382772:-_ENSMUSG00000022661_ENSMUST00000163230|mus_mus|mus_mus_mus_hu_True|38_48 (ssRNA)
# RNA: B11 RNA with G38A, G39A, C41A, C43A, U87A
# B28: chr19:16212804:16212805:+_ENSG00000167460_ENST00000300933|hu_mus|hu_hu_hu_mus_False|38_98 (ssRNA)
# RNA: GGGAGUUCUACAGUCCGACGAUCAACAAUUCUGGAGAAGAACAUCAAUGUAACAUGGAACAGCAUUAAAGCUCAGUCAGAAGGCACAUGGGCAACAAUGACUAUUUCAGCAUUCUCGCUUGGAAUGCUUAAAGACAAUCUGUUCAACAGAGGAUUGAGCAUCA
# Target: T1, UNK ZnF1-3
# Experiment: nsRBNS (natural sequence RNA bind-n-seq); RBNS binding buffer (assumed for nsRBNS): 25 mM Tris pH 7.5, 150 mM KCl, 3 mM MgCl2, 0.01% Triton X-100, 500 ug/ml BSA, 20 U/ml SUPERase-In, 4 C; UNK is unkempt and MSI1 is Musashi-1; names of the RNAs are library labels; protein concentration not given here; high values mean tight binding
row,Binder,binding signal [enrichment R]
1,B1,0.679
2,B2,0.801
3,B3,1.63
4,B4,0.699
5,B5,1.25
6,B6,0.924
7,B7,0.394
8,B8,0.641
9,B9,0.468
10,B10,1.16
11,B11,11.2
12,B12,8.75
13,B13,6.59
14,B14,7.9
15,B15,0.989
16,B16,1.49
17,B17,0.783
18,B18,1.21
19,B19,1.1
20,B20,1.14
21,B21,0.792
22,B22,10.5
23,B23,0.588
24,B24,0.475
25,B25,16.7
26,B26,13.9
27,B27,8.11
28,B28,1.15
